Measurements reported in PubChem BioAssay AID1159580 (chemical genetic matrix, 2015).
Several values for one entry are separate records, joined by “and”; a condition that tells them apart may be missing. Equal values may be shown once. In all, about 5,500 compounds went through this assay and about 2,000 (36%) were called active. Not shown: some 18% with an inconclusive outcome. No stated cut-off is given here; in the data, active means normalized growth mostly below about 0.91 (no sharp cut-off); inconclusive means no clear call, values can overlap the other calls; inactive means mostly above about 0.92. This is one part of the list.

Assay: chemical genetic growth profiling, strain panel (AID 1159580);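 further: tested at 20 µM; growth read once vehicle control cultures reached saturation at 30 °C; 1 = growth at the plate median or of vehicle wells; lower values mean less growth of the strain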
Settings: S. cerevisiae deletion strains, growth OD

Measured: normalized growth

O=C1O[C@@H](CO)[C@H](O)[C@@H](O)[C@@H]1O
inactive: locus YAL021C, strain ccr4, hits give low values 0.997 | locus YAL026C, strain drs2, hits give low values 1.03 | locus YAL030W, strain snc1, hits give low values 1.01 | locus YBL061C, strain skt5, hits give low values 1.03 | locus YBR009C, strain hhf1, hits give low values 1.01 | locus YBR021W, strain FUR4, hits give low values 0.999 | locus YBR023C, strain chs3, hits give low values 1.02 | locus YBR171W, strain sec66, hits give low values 1.03 | locus YBR229C, strain ROT2, hits give low values 1 | locus YBR231C, strain swc5, hits give low values 1.08 | locus YBR279W, strain paf1, hits give low values 1.01 | locus YCL011C, strain gbp2, hits give low values 1.02 | locus YCL016C, strain dcc1, hits give low values 1.01 | locus YCL029C, strain bik1, hits give low values 0.99 | locus YCL061C, strain MRC1, hits give low values 1.01 | locus YCL069W, strain vba3, hits give low values 1.03 | locus YCR088W, strain abp1, hits give low values 1.02 | locus YDL005C, strain med2, hits give low values 1.03 | locus YDL035C, strain GPR1, hits give low values 1.01 | locus YDL040C, strain nat1, hits give low values 1.03 | locus YDL074C, strain BRE1, hits give low values 0.974 | locus YDL101C, strain DUN1, hits give low values 1.01 | locus YDL134C, strain PPH21, hits give low values 1.01 | locus YDL185W, strain tfp1, hits give low values 1 | locus YDL192W, strain arf1, hits give low values 1.01 | locus YDR001C, strain nth1, hits give low values 1.03 | locus YDR069C, strain doa4, hits give low values 1.02 | locus YDR101C, strain arx1, hits give low values 0.946 | locus YDR137W, strain rgp1, hits give low values 1.04 | locus YDR150W, strain NUM1, hits give low values 1 | locus YDR159W, strain sac3, hits give low values 1 | locus YDR162C, strain NBP2, hits give low values 1.02 | locus YDR195W, strain ref2 0.99 | locus YDR297W, strain sur2, hits give low values 1.02 | locus YDR318W, strain mcm21, hits give low values 1.01 | locus YDR334W, strain swr1, hits give low values 1.03 | locus YDR335W, strain msn5, hits give low values 1.01 | locus YDR388W, hits give low values 1.01 | locus YDR392W, strain spt3, hits give low values 1.06 | locus YDR502C, strain sam2, hits give low values 1 | locus YEL003W, strain gim4, hits give low values 1.02 | locus YEL037C, strain rad23, hits give low values 1.01 | locus YEL061C, strain CIN8 (second series), hits give low values 1.03 | locus YEL061C, strain CIN8, hits give low values 1 | locus YER015W, strain faa2, hits give low values 1.02 | locus YER016W, strain bim1, hits give low values 1.03 | locus YER110C, hits give low values 1.01 | locus YER111C, strain swi4, hits give low values 1.01 | locus YER155C, strain BEM2 (second series), hits give low values 1.06 | locus YER155C, strain BEM2, hits give low values 1.01 | locus YER167W, strain BCK2, hits give low values 1.01 | locus YFR010W, strain ubp6, hits give low values 1.01 | locus YGL078C, strain dbp3, hits give low values 1.01 | locus YGL086W, strain mad1, hits give low values 0.983 | locus YGL167C, strain pmr1, hits give low values 1.02 | locus YGL173C, strain kem1, hits give low values 1.05 | locus YGL227W, strain vid30, hits give low values 1.03 | locus YGL240W, strain doc1, hits give low values 1.04 | locus YGL248W, strain PDE1, hits give low values 0.996 | locus YGL253W, strain hxk2, hits give low values 1.03 | locus YGR135W, strain pre9, hits give low values 1.05 | locus YGR229C, strain SMI1, hits give low values 0.997 | locus YGR252W, strain gcn5, hits give low values 1.06 | locus YHR013C, strain ard1, hits give low values 1.08 | locus YHR027C, strain rpn1, hits give low values 1.02 | locus YHR030C, strain SLT2, hits give low values 1 and 0.985 | locus YHR079C, strain IRE1 (second series), hits give low values 1 | locus YHR079C, strain IRE1, hits give low values 0.979 | locus YHR094C, strain hxt1, hits give low values 1.01 | locus YHR129C, strain ARP1, hits give low values 1.02 | locus YHR142W, strain chs7, hits give low values 1.02 | locus YHR200W, strain rpn10, hits give low values 0.998 | locus YIL066C, strain RNR3, hits give low values 1 | locus YIL073C, strain SPO22, hits give low values 1.05 | locus YIL125W, strain kgd1, hits give low values 0.999 | locus YIR030C, strain dcg1, hits give low values 1 | locus YJL092W, strain hpr5, hits give low values 1.01 | locus YJL095W, strain BCK1 (second series), hits give low values 1.02 | locus YJL095W, strain BCK1, hits give low values 1 and 0.979 | locus YJL115W, strain asf1, hits give low values 1.02 | locus YJL129C, strain trk1, hits give low values 1.02 | locus YJL134W, strain LCB3, hits give low values 1.01 | locus YJL154C, strain vps35, hits give low values 1.02 | locus YJL164C, strain tpk1, hits give low values 1.01 | locus YJL166W, strain qcr8, hits give low values 1.02 | locus YJL168C, strain set2, hits give low values 0.997 | locus YJL187C, strain SWE1 (second series), hits give low values 0.989 | locus YJL187C, strain SWE1, hits give low values 1.02 | locus YJR043C, strain POL32, hits give low values 0.99
